This is part of a sample that, as a whole, favours compounds with a hit. Of some 83,000 tested, about 20% had one in any assay.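 Negative percent growth values reflect cell death: -40 means 40% of the cells present at the start died, and -100 means all died.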 Unmarked numbers belong to inactive results. The source made the active and inactive calls.

The subject of this test is U251 CNS. As to the kind of experiment: NCI-60 one-dose screen, 48 h (100 = growth as untreated, 0 = no growth, -100 = all killed). The note with it: 10 µM unless noted. How it is done:
Growth inhibition of the U251 human tumor cell line is measured as a screen for anti-cancer activity. Cells are grown in 96 well plates and exposed to the test compound for 48 hours. Compounds are tested at a single concentration, which is 10^-5 M for most compounds. The reported endpoint is percent growth (GI% or GIPRCNT), where numbers from 0 - 100% represent growth inhibition, and numbers from -100% - 0 represent cell death. For example, a value of 40 represents 60% growth inhibition. A value of 0 means no net growth occurred over the course of the experiment. A value of -40 indicates 40% of cells at the beginning of the experiment died by the end of the experiment. A value of -100 means all cells are dead at the end of the experiment.
NCI-60 Human Tumor Cell Lines Screen was performed using the standard one-dose NCI protocol, which is described in more detail at https://dtp.cancer.gov/discovery_development/nci-60/default.htm.
Compounds with GIPRCNT values below 10 were considered active. Activity score was based on GIPRCNT using the following formula: […]
Score is 0 for GIPRCNT values of 100 or above, 50 for GIPRCNT values of 0, and 100 for GIPRCNT values of -100.
In the case of `COC(=O)c1c2c(c(C)[n+]([O-])c1C)C(=O)C(NCc1cccc(Cl)c1)=CC2=O`, the growth was -6% (active).

Take `CC1(C)[C@@H](O[C@@H]2OC[C@@H](O[C@@H]3O[C@H](CO)[C@@H](O)[C@H](O)[C@H]3O[C@@H]3OC[C@@H](O)[C@H](O)[C@H]3O)[C@H](O)[C@H]2O[C@@H]2O[C@H](CO)[C@@H](O)[C@H](O)[C@H]2O)CC[C@]2(C)[C@H]3CC[C@]45OC[C@@]6(CC[C@](C)(C=O)C[C@H]64)[C@H](O)C[C@@]5(C)[C@]3(C)CC[C@@H]12`: the growth was -89.8% (active). The result for `O=C(O)COc1ccc(Cl)c(Cl)c1` reads 108%; that for `c1ccc2c(c1)CCCc1nnc3nc4ccccc4n3c1-2`, 38.5%; that for `COc1cc2c(c(OC)c1OC)C(=O)CC(c1cccc(NC(=O)c3ccc(C#N)cc3)c1)O2` (stereo not given), 80.5%. The result for `CC(=O)/C(=C/c1ccc([N+](=O)[O-])cc1)C(=O)c1ccccc1` reads 71.3%; that for `CCCCC#Cc1c(I)n(C)c(=O)[nH]c1=O`, 2.73% (active); that for `CCN(CC)CCCN1C(=O)c2c(c(C)c3c(oc4ccc(O)cc43)c2C)C1=O`, 47.3%. The result for `NS(=O)(=O)c1ccc(-c2cc(-c3nnc(SCC(=O)Nc4ccc(C(=O)/C=C/c5ccc(Cl)cc5)cc4)n3-c3ccccc3)c3ccccc3n2)cc1` reads 81.1%; that for `NNCCc1ccc(NC(=O)CCCc2ccc(C(=O)Nc3ccccc3N)cc2)cc1`, 54.1%; that for `Cc1c(CN)cc(-c2ccc(Cl)cc2)n1-c1ccccc1`, 79.9%. On to `COC(=O)C(Cc1ccccc1)NC(=O)c1ccc(NC(=O)c2[nH]c(C)c(Cl)c2Cl)c(OC(C)C)c1` (stereo not given), for which the growth is 22.3%. The same measure for `O=[N+]([O-])c1cc(NS(=O)(=O)c2ccccc2)ccc1NS(=O)(=O)c1ccccc1`: 102%; for `C/C=C(/C)n1cnc2c(Nc3ccccn3)nc(Cl)nc21`: 99.8%. The same measure for `O=C1c2cccc3cccc(c23)C(=O)N1C/C=C/c1ccc2c3c(cccc13)C(=O)N(CCO)C2=O`: 71.1%; for `Cc1ccc2c(=O)cc(C(=O)Nc3sc4c(c3C(=O)NCc3cccnc3)CCCC4)oc2c1C`: 104%. Take `CCc1ccc(CCC(=O)Nc2ncc(Cc3ccccc3)s2)o1`: the growth is 27.2%. The same measure for `COc1cc(OC)c(C(=O)C(CN(C)C)CN(C)C)cc1OC`: 101%.

Regarding `C[C@@H]1O[C@@H](O[C@@H]2C[C@H](c3ccc4c(c3O)C(=O)C3=C(C4=O)[C@@]4(O)C(=O)C[C@](C)(O)C[C@@]4(O)C=C3)O[C@H](C)[C@H]2O)CC[C@@H]1O[C@H]1C[C@@H](O)[C@H](O)[C@@H](C)O1`, the growth is 98.7%. The same measure for `COc1cc(-c2nc3c(ncc4ccc(=O)n(-c5ccccc5)c43)s2)cc(OC)c1OC`: 80.3%.

With `CC1(C)OB(O)c2cc(-c3nc4ccc5[nH]ncc5c4c4c3CCCC4)ccc21`, the growth was 61.8%. The result for `Cc1ccc(-c2csc(NC(=O)c3ccccc3CN3C(=O)c4ccccc4C3=O)n2)cc1` reads 95.5%; that for `COc1cccc(Nc2ncnc3cc(NC(=O)CCl)ccc23)c1`, -99.2% (active). The same measure for `O=C(NNC(=O)c1nc2cc(F)ccc2n2cccc12)c1cnccn1`: 20.3%. Take `Cc1ccc(/C=C/C(=O)c2ccc(-n3cc(CN4CCN(c5cc6c(cc5F)c(=O)c(C(=O)O)cn6C5CC5)CC4)nn3)cc2)cc1`: the growth was 73.1%. As for `O=C(N=Nc1c(O)[nH]c2ccccc12)Nc1ccc(F)cc1`, the growth is 90.7%. The same measure for `COC(=O)c1nc(-c2ccccc2)oc1S(=O)(=O)NCC(c1ccc(Cl)cc1)N1CCOCC1` (stereo not given): 72.8%. The same measure for `C=CCC(CCCC)(C(=O)OCC)C(=O)OCC`: 102%. In the case of `CSC(SC)=C(C#N)c1nc2ccccc2s1`, the growth is 76.5%. The result for `O=C(Nc1ncc(Cc2ccccc2)s1)c1ccc2c(c1)OCCCO2` reads 35.4%; that for `Cc1ccc(NC(=O)Cn2c(Br)nc3c2c(=O)n(C)c(=O)n3C)cc1`, 4.05% (active). For the molecule `CCN1C(=O)N(CC)C2Nn3c(s/c(=C\c4ccccc4Br)c3=O)=NC21` (stereo not given), the growth was 4.95% (active). The same measure for `Clc1c(Cl)[n+](Cc2ccc3ccccc3c2)cn1Cc1ccc2ccccc2c1`: -82.6% (active). As to `O=c1nc(-c2ccccc2)c2cc(-c3ccc(C(F)(F)F)nc3)ccc2[nH]1`, the growth was 105%. The same measure for `Oc1c(CN2CCCC2)cc(CSCc2ccccc2)c2cccnc12`: -1.52% (active); for `O=C(C1CCCCC1)[C@@H]1[C@]2(C(=O)NC3CCCCC32)[C@@H]2CCCN2[C@@]12C(=O)NC1CCC(Cl)CC12` (stereo not given in full): -90.6% [100 µM] (active); for `Cc1cccc2c1C[C@@]1(C2=O)C(c2ccc(C(C)(C)C)cc2)=NOS1=O` (stereo not given in full): 88.2%. The same measure for `CC(C)N1C(=O)/C(=c2\sc3n(c2=O)C2C(NN=3)N(C)C(=O)N2C)c2ccccc21` (stereo not given): 48.2%; for `O=C(Nc1ccccc1O)c1ccc(CNC(=O)c2ccsc2Nc2ccnc(C(F)(F)F)c2)cc1`: 1.39% (active). Take `Cc1ccc(C2CC(c3nc(-c4ccc(Cl)cc4)oc3C)=NN2C(=O)c2ccncc2)cc1` (stereo not given): the growth was 87.7%.

These data come from PubChem BioAssay (NCI).
